Our source for the outcome and AC50 values is PubChem BioAssay (EPA / NIEHS).

Molecules are shown by their SMILES. The source made the active and inactive calls. How the source made its calls: active means hit-call score of the fitted dose curve at least 0.9, where 1 is the maximum; inactive means score below 0.9.

The experiment can be described thus: ATG_VDRE_CIS: Attagene CIS-FACTORIAL HepG2 Assay for human Vitamin D Receptor Element (VDRE) (AID 2282968). The following applies: HepG2 VDRE cis-reporter transcription, actives raise or lower the signal. The protocol:
ATG_CIS is a cell-based, multiplexed-readout assay that uses HepG2, a human liver cell line, with measurements taken at 24 hours after chemical dosing in a 24-well plate.ATG_VDRE_CIS is one of 52 assay component(s) measured or calculated from the ATG_CIS assay. It is designed to make measurements of mRNA induction, a form of inducible reporter, as detected with fluorescence intensity signals by Reverse transcription polymerase chain reaction (RT-PCR) and Capillary electrophoresis technology.Data from the assay component ATG_VDRE_CIS was analyzed into 1 assay endpoint. This assay endpoint, ATG_VDRE_CIS, was analyzed with bidirectional fitting relative to DMSO as the negative control and baseline of activity. Using a type of inducible reporter, measures of mRNA for gain or loss-of-signal activity can be used to understand the reporter gene at the transcription factor-level as they relate to the gene VDR. Furthermore, this assay endpoint can be referred to as a primary readout, because this assay has produced multiple assay endpoints where this one serves a reporter gene function. To generalize the intended target to other relatable targets, this assay endpoint is annotated to the nuclear receptor intended target family, where the subfamily is non-steroidal.
Human liver HepG2 cells are transiently transfected with multiple reporter transcription units (MRTUs) in 6-well plates using FuGene 6 reagent (Roche; 3 ml FuGene/1 mg DNA). The MRTU constructs are regulated by a cis-regulating element (promoter). […] A major difference between the CIS and TRANS system is that in CIS activities of endogenous TFs are measured, whereas the TRANS assay evaluates changes in activities of exogenous, chimeric NR-Gal4 proteins. […] At the end of 24 hour incubation, total RNA was isolated using TriZol reagent (Invitrogen). The isolated RNA is then reverse-transcribed using oligo(dT) primer and Mo-MLV reverse transcriptase (Invitrogen) with DNAse I (Ambion) treatment for 30 min. The one-tenth of the produced cDNA was amplified by PCR using Taq DNA polymerase (Invitrogen) and two reporter sequence-specific primers. The PCR products were fluorescently labeled by primer extension with 6-arboxyfluorescein (6-FAM) 5'-labeled reporter sequence-specific primer (2 min at 95 C, 20 s at 68 C and 10 min at 72 C) and these products were digested with 5U of HpaI (New England Biolabs) for 2h at 37 C. The fragments were purified using Qiaquick PCR columns (Qiagen), analyzed on an ABI 3130xL genetic analyzer (Applied Biosystems) with peak positions identified by using a set of X-rhodamine (ROX)-labeled MapMarker1000 molecular weight standards (BioVentures). The raw capillary electrophoresis data was processed using Attagraph software (Attagene).
As to `CCCCCOC(=O)CCCCC`, the compound was classed as inactive. Still for that read-out and setting: as for `COc1cc(C)ccc1O`, the entry is “inactive”.

In the case of `O=C(OCCc1ccccc1)c1ccccc1`, the compound was called inactive. Consider `O=c1c(O)c(-c2ccc(O)cc2O)oc2cc(O)cc(O)c12`, for which the call was inactive.

On to `CC1CCC(=O)C1=O` (stereo not given), for which the outcome was inactive. On to `CCCCC/C=C\C/C=C\CCCCCCCC(=O)O`, for which the compound was classed as inactive. Same read-out and setting: as for `CCCCCC1=CCCC1=O`, the entry is “inactive”; as for `CC1=NN(c2ccc(S(=O)(=O)O)cc2)C(=O)C1N=Nc1ccccc1` (stereo not given), “inactive”; as for `Cc1c(Cl)cccc1Cl`, “inactive”. Still for that read-out and setting: as for `N#Cc1ccc(C2CCCc3cncn32)cc1` (stereo not given), the entry is “inactive”; as for `CC(C)=CCl`, “inactive”. The same measure, in the same setting: as for `O=C1c2ccccc2C(=O)c2cc(S(=O)(=O)O)ccc21`, the entry is “inactive”; as for `CC(c1cc(C(C)(C)C)cc(C(C)(C)C)c1O)c1cc(C(C)(C)C)cc(C(C)(C)C)c1O`, “inactive”. As to `CC(C)CO`, the compound was called inactive.

In the case of `O=C(O)CC(C(=O)O)S(=O)(=O)O` (stereo not given), the call was inactive. The same measure, in the same setting: as for `CC(=O)OCC=C(C)C`, the entry is “inactive”; as for `CCCCCCCCCCCCCc1ccccc1`, “inactive”; as for `O=C1CCCCC1C1CCCCC1` (stereo not given), “inactive”. For the compound `CCCCC(C=O)CC` (stereo not given), the call was inactive.

As to `Cc1ccccc1CCO`, the compound was classed as inactive. The same measure, in the same setting: as for `CC(=O)c1ccccc1O`, the entry is “inactive”. As for `C=C[C@@]1(C)CC(=O)[C@]2(O)[C@@]3(C)[C@@H](O)CCC(C)(C)[C@@H]3[C@H](O)[C@H](OC(C)=O)[C@@]2(C)O1`, the AC50 was 2.1 µM (active). Turning to `C=CCCCCCCCCC=O`, the call was inactive.

For the compound `O=C1CCCN1C1CCCCC1`, the compound was called inactive. Regarding `C=CC(=O)NCOCCCC`, the AC50 is 49.8 µM (active).

Regarding `CC(=O)OC1CCCCC1`, the outcome was inactive. Turning to `CCNc1nc(NC(C)(C)C)nc(OC)n1`, the AC50 was 19.3 µM (active).

For the compound `CCc1cccc(C)c1N(C(=O)CS(=O)(=O)O)C(C)COC` (stereo not given), the compound was classed as inactive.

Take `O=C(Cl)c1ccc(C(=O)Cl)cc1`: the outcome was inactive.

On to `CC1(C)[C@@H]2CC[C@@]1(C)C(=O)C2`, for which the compound was classed as inactive. As to `CC1CCC(C(C)(C)S)C(=O)C1` (stereo not given), the outcome was inactive. On the same count and under the same terms, next, `NNS(=O)(=O)c1ccc(Oc2ccc(S(=O)(=O)NN)cc2)cc1`: “inactive”. On to `C=CC(=O)OCCCCCCOC(=O)C=C`, for which the AC50 was 25.6 µM (active). In the case of `CCCCCCCCC(CO)CCCCCC` (stereo not given), the compound was classed as inactive. Take `CCCCc1ccc(Cl)cc1`: the call was inactive. With `CCC(C)c1ccccc1` (stereo not given), the outcome was inactive.

Take `c1ccc2cnccc2c1`: the compound was classed as inactive.

`CC1(C)C(=O)N(CO)C(=O)N1CO`: the call was inactive. Consider `CCCCCCCCCCCCC`, for which the compound was called inactive.

Regarding `CC1=CC(C)C(C=O)CC1` (stereo not given), the compound was classed as inactive.

As usually defined, the AC50 is the concentration at which the activity in the assay is half-maximal.
